# Test results from the supplement of paper PMC3334620.
# The full ranking holds about 33,000 sequences; the median of “E-score (-0.5 to 0.5)” is about -0.015, and the highest 2% start at about 0.3. The sample holds the highest values, similar sequences and a random draw of the others, so the mix is not that of the screen.
# Target: T1, Abf1 (UniProt P14164)
# T1 sequence: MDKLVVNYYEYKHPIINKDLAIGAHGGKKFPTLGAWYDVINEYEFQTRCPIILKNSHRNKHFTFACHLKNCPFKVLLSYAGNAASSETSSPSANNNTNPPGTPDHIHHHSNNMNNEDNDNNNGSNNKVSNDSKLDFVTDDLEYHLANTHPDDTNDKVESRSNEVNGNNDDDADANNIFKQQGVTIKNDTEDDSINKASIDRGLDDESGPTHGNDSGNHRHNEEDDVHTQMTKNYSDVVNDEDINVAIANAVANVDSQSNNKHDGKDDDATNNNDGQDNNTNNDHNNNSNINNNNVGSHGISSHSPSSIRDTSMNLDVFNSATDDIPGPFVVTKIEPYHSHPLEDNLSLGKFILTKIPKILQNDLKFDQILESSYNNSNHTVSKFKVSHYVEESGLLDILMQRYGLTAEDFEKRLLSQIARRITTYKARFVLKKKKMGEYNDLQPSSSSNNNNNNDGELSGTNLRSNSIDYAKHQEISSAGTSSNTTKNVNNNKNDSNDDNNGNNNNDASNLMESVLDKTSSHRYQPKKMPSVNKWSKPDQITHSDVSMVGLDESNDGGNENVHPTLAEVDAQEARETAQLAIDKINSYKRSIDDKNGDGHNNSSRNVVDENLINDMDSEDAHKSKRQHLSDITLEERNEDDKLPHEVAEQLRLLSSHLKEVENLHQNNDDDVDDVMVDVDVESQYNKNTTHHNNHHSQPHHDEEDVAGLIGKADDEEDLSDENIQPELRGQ
# Assay: PBM E-score (8-mer binding enrichment) (E-score (-0.5 to 0.5)); higher = stronger / more preferred TF binding
# Settings: protein concentration: 200 nM; construct: GST-full length
# In short: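 Universal all-10-mer Agilent arrays, fresh or stripped once, were converted to double-stranded form by primer extension. GST-tagged yeast transcription factors from PURExpress in vitro transcription/translation, full-length or DNA-binding domain only, were applied at about 100-200 nM and detected with fluorescent anti-GST. After masliner normalisation, the Universal PBM Analysis Suite scored each ungapped eight-base word together with its reverse complement by E-score.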
row,Sequence,PBM E-score
1,TAAACTCA,-0.0231
2,AAAAGGCT,-0.0975
3,CCGTATAC,0.272
4,CTAAGCGC,-0.121
5,AAATCACG,0.284
6,CGATATCA,0.363
7,GCTTATCA,0.0367
8,CTGACATC,-0.0102
9,ACTGGTCG,-0.0382
10,CGACGACC,0.243
11,AACACAAC,-0.029
12,ATACGATG,0.261
13,GTTCACTA,0.115
14,ACGACGAG,0.156
15,GAGTGTCC,-0.0553
16,ATCCACGG,0.316
17,TTGATAAA,0.23
18,GGTCATAC,-0.0499
19,GCACGCAC,0.0219
20,CCACGGCG,0.142
21,CCTGTGTC,-0.275
22,TCGACAAA,-0.0435

row,Sequence,PBM E-score
1,ATGCACGA,0.362
2,ACCAGTGG,-0.261
3,CTATACGA,0.327
4,AACACTCC,-0.121
5,AGAAGTGA,0.243
6,GTGCACGA,0.187
7,GCTTCGTA,0.313
8,CTGTCACC,0.174
9,GCGTCGTA,0.418
10,GACGAGTC,0.241
11,AAAACGAT,0.326
12,ATTTTACC,0.11
13,AATGACGC,0.106
14,CGGATAGA,0.147
15,CTCACCAG,-0.101
16,GTGGACAC,-0.0874
17,GAACGATA,0.301
18,CCGTAGAC,0.0491
19,CAACGTAA,-0.0145
20,ACGTCGAA,0.163
21,AATGTCAT,0.306
22,ACGATACT,0.285

row,Sequence,PBM E-score
1,GGTTAACA,-0.138
2,GCATATGA,0.028
3,CGCACGAC,0.242
4,CTCATGTC,0.0937
5,GATCCTCA,0.019
6,GCACAGCC,-0.204
7,CATACGGA,0.295
8,ATGATAAG,0.291
9,ACAAAGTC,0.0656
10,CCTGATCA,0.112
11,GACGGCTA,0.0813
12,ATCGGGTC,-0.0582
13,CTTGTCAC,0.357
14,CATCCCCG,-0.108
15,ATTCTGTG,0.00625
16,ATGATGAG,0.141
17,CGACACGC,0.0501
18,ACTAAGTG,0.108
19,ACGTAAAT,0.113
20,CGTTTGGC,0.0893
